Screens deposited in PubChem BioAssay by National Center for Advancing Translational Sciences (NCATS).
L3MBTL1 block: qHTS Assay for the Inhibitors of L3MBTL1; Potency, µM (series often up to 57.1 µM), usual class: inhibitors; AlphaScreen L3MBTL1–H3K9me1 peptide binding; Lethal(3)malignant brain tumor-like protein 1 (Homo sapiens), Q9Y468; 0.66% of 230,000 active; note: nearly all actives have a fitted effect of over 60% in size
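L3MBTL1 (50 nM) pre-complexed 30 min with biotinylated H3(1-15)K9me1 peptide (75 nM), then compounds added for 30 min at room temperature; AlphaScreen streptavidin donor/nickel chelate acceptor beads (10 ug/mL final) read after 30 min dark incubation.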
JMJD2A Tudor: qHTS Assay for Inhibitors of JMJD2A-Tudor Domain | AID 504339, 2011 | 4.4% of 390,000 active | Potency, µM (doses to about 114 µM), usual class: inhibitors | AlphaScreen JMJD2A-Tudor / H3K4me3 peptide binding | Lysine-specific demethylase 4A (Homo sapiens), O75164; note: nearly all actives have a fitted effect of over 50% in size
G9a block: qHTS Assay for Inhibitors of Histone Lysine Methyltransferase G9a | Histone-lysine N-methyltransferase EHMT2 (Homo sapiens), Q96KQ7 | G9a H3K9 monomethylation, AlphaScreen, 2 h | Potency, µM (titrated, usually from 102 µM), hits mostly inhibitors | 8.8% of 350,000 active | AID 504332, 2011; note: nearly all actives have a fitted effect of over 75% in size
Target sequence (Q96KQ7 913-1193 limits assumed): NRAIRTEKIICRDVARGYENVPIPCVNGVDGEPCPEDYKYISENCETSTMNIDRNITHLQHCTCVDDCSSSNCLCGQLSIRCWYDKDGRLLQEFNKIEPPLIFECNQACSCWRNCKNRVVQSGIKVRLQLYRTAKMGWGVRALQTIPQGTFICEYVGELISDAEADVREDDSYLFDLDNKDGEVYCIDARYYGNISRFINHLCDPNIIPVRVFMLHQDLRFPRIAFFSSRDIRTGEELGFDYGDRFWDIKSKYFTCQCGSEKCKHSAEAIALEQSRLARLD
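Compounds were preincubated with 20 nM G9a for 15 min, after which biotinylated H3K9 peptide (500 nM) and SAM (20 uM) started a 2 h room-temperature reaction. Monomethylated product was quantified by antibody-based AlphaScreen chemiluminescence.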
BAZ2B block: qHTS Assay for Inhibitors of BAZ2B; Bromodomain adjacent to zinc finger domain protein 2B (Homo sapiens), Q9UIF8; AlphaScreen BAZ2B-H3K14Ac peptide displacement; Potency, µM (doses to about 114 µM), actives largely listed as inhibitors; 4.4% of 360,000 active; AID 504333, 2011; note: nearly all actives have a fitted effect of over 60% in size
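Compounds, titrated to a top concentration of 110 uM, were incubated 30 min at room temperature with preformed BAZ2B/acetyl-K14 H3 peptide complex (50 nM each). Proximity signal was measured by AlphaScreen after 20 min with beads.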
HP1b binding inh: HTS for Inhibitors of HP1-beta Chromodomain Interactions with Methylated Histone Tails; Chromobox protein homolog 1 (Homo sapiens), P83916; AlphaScreen HP1-beta / biotin-H3K9me3 peptide binding; Potency, µM (doses to about 114 µM), hits mostly inhibitors; 0.56% of 390,000 active; AID 540317, 2011; note: nearly all actives have a fitted effect of over 70% in size
Target sequence (P83916 whole entry, looked up): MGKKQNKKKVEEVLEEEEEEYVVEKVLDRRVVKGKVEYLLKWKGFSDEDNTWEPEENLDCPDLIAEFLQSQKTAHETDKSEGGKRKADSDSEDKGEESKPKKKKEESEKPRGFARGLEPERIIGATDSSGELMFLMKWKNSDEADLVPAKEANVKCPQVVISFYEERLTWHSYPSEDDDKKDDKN
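Compound inhibition of the preformed complex between 50 nM HP1-beta and 50 nM biotinylated H3K9me3 peptide was read by AlphaScreen. Buffer was PBS pH 7.4 with 0.01% Tween-20. Incubations ran 30 min at room temperature, with 10 ug/mL donor/acceptor beads.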
A number is an active result; [ ] = remark or other dose. A selection: hits, their analogues and other compounds. The true share with any hit is near 11%. Calls come from the whole dose curve; as a rule, active = well fitted inhibition curve with a large enough effect; inconclusive = small, poorly fitted or top-dose-only effect; inactive = no such curve, though single readings can be large or run the other way.

How did CCCn1c(SCC(=O)N2CCN(C(C)=O)CC2)nc2sc3c(c2c1=O)CCC3 do in these assays?
JMJD2A Tudor: inactive; G9a block: 70.8µM; BAZ2B block: inactive; HP1b binding inh: inactive

How did CCOC(=O)c1sc(NC(=O)c2cc(-c3ccc(F)cc3)on2)c(C(=O)OCC)c1C do in these assays?
JMJD2A Tudor: inactive; G9a block: inactive; BAZ2B block: inactive; HP1b binding inh: inactive

Results for COc1cccc(CNS(=O)(=O)c2ccccc2Br)c1OC ?
JMJD2A Tudor: 79µM; HP1b binding inh: inactive

How did CC1(C)CC(=O)C=C(Nc2ccc(O)c(C(=O)O)c2)C1 do in these assays?
L3MBTL1 block: inactive; JMJD2A Tudor: inactive; G9a block: 44.7µM; BAZ2B block: inactive; HP1b binding inh: inactive

What do the screens show for `O=C(NCc1n[nH]c(=S)n1-c1ccccc1)c1ccc(S(=O)(=O)N2CCOCC2)cc1`?
L3MBTL1 block: inactive; JMJD2A Tudor: 7.1µM; G9a block: inconclusive; BAZ2B block: inactive; HP1b binding inh: inactive

Results for O=C(O)CSC1CC(=O)N(c2ccc(Cl)cc2)C1=O (centres undefined) ?
L3MBTL1 block: inactive; JMJD2A Tudor: inactive; G9a block: inconclusive; BAZ2B block: inactive; HP1b binding inh: inactive

What do the screens show for `COc1cccc(-n2c(Cn3nc(C(F)(F)F)cc3C)n[nH]c2=S)c1`?
L3MBTL1 block: inactive; JMJD2A Tudor: 56.2µM; G9a block: 8.91µM; BAZ2B block: inactive; HP1b binding inh: inactive

Results for CCCCn1c(N)c(N(CCOC)C(=O)c2cc(-c3ccco3)nc3ccccc23)c(=O)[nH]c1=O ?
L3MBTL1 block: inconclusive; JMJD2A Tudor: 40µM; G9a block: 40µM; BAZ2B block: 50µM; HP1b binding inh: inactive

Results for O=C(Nc1ccccc1)N1CC=C(c2ccccc2)CC1 ?
G9a block: inactive[12.7 µM]; BAZ2B block: inactive

What do the screens show for `Cc1ccc(C(c2sc3nc(-c4ccco4)nn3c2O)N2CCC3(CC2)OCCO3)cc1` (centres undefined)?
JMJD2A Tudor: inactive; G9a block: inactive; BAZ2B block: inactive; HP1b binding inh: inactive

What do the screens show for `COc1cc(C(=O)NNC(=O)c2ccco2)cc(OC)c1OC`?
JMJD2A Tudor: inactive; G9a block: inactive; BAZ2B block: inactive; HP1b binding inh: inactive

What do the screens show for `COc1ccc(N2CCN(CC(O)COc3ccc(C(C)C)c(C)c3)CC2)cc1` (centres undefined)?
JMJD2A Tudor: inconclusive; G9a block: 6.3µM; BAZ2B block: inactive; HP1b binding inh: inactive

How did CC1(C)OC(=O)C2(Cc3ccc(Br)cc3N3CCCCC32)C(=O)O1 (centres undefined) do in these assays?
JMJD2A Tudor: 56.2µM; HP1b binding inh: inactive

How did O=C(CSc1ccccc1F)OCC(=O)N1CCN(C(=O)c2ccco2)CC1 do in these assays?
L3MBTL1 block: inactive; JMJD2A Tudor: inactive; G9a block: inconclusive; BAZ2B block: inactive; HP1b binding inh: inactive

How did Cc1ccn2c(c1)nc(=S)n2C(=O)c1ccccc1 do in these assays?
L3MBTL1 block: inactive; JMJD2A Tudor: inactive; G9a block: 45µM; BAZ2B block: inactive; HP1b binding inh: inactive

How did COc1cc(CNc2ccccc2SC)ccc1O do in these assays?
L3MBTL1 block: inactive; JMJD2A Tudor: 35µM; G9a block: inconclusive; BAZ2B block: inconclusive; HP1b binding inh: inactive

Results for Cc1cc(/C=c2\sc3nc4ccccc4n3c2=O)c(C)n1-c1ccc(C(=O)O)cc1 ?
L3MBTL1 block: inactive; JMJD2A Tudor: inactive; G9a block: 25µM; BAZ2B block: inconclusive; HP1b binding inh: inactive

Results for COc1ccc(CCNCc2c(C(=O)O)c(C)n(Cc3c(F)cccc3Cl)c2C)cc1OC ?
JMJD2A Tudor: inactive; G9a block: inactive; BAZ2B block: inconclusive; HP1b binding inh: inactive

What do the screens show for `Cc1cccc(Nc2nc(-c3ccccn3)cs2)n1`?
L3MBTL1 block: inactive[11.4 µM]; JMJD2A Tudor: inconclusive; G9a block: inconclusive; BAZ2B block: 20µM; HP1b binding inh: inactive

What do the screens show for `NC(=O)c1ccc(/C=N/O)nc1`?
L3MBTL1 block: inconclusive; JMJD2A Tudor: 17.8µM; G9a block: 3.55µM; BAZ2B block: 31.6µM; HP1b binding inh: inactive

How did COc1ccc(OC)c(C2NC(=O)c3sc(=S)n(-c4ccccc4)c3N2)c1 (centres undefined) do in these assays?
L3MBTL1 block: inconclusive; JMJD2A Tudor: inactive; G9a block: 3.98µM; BAZ2B block: inconclusive; HP1b binding inh: inactive

Results for CCN(CC)c1ccc(NC(=O)OC)cc1 ?
JMJD2A Tudor: inconclusive; G9a block: 3.5µM; BAZ2B block: inconclusive; HP1b binding inh: inactive

What do the screens show for `COc1ccc(NC(=S)NCc2ccc(S(N)(=O)=O)cc2)cc1OC`?
JMJD2A Tudor: inconclusive; G9a block: inconclusive; BAZ2B block: inactive; HP1b binding inh: inactive

How did O=[N+]([O-])c1cc(C2Nc3cccc4cccc(c34)N2)ccc1Cl do in these assays?
L3MBTL1 block: inconclusive; JMJD2A Tudor: inactive; G9a block: inconclusive; BAZ2B block: inconclusive; HP1b binding inh: inactive

Results for CCc1ccc2[nH]c(=O)c(C(c3nnnn3Cc3ccco3)N3CCC(C)CC3)cc2c1 (centres undefined) ?
JMJD2A Tudor: inactive; G9a block: 56.2µM; BAZ2B block: inactive; HP1b binding inh: inactive

How did O=S(=O)(NCC(c1ccco1)S(=O)(=O)c1cccs1)c1ccc(Cl)cc1 (centres undefined) do in these assays?
JMJD2A Tudor: inactive; G9a block: inactive; BAZ2B block: inactive; HP1b binding inh: inactive

What do the screens show for `Cc1cccc(OC(=O)c2nc(SCc3ccccc3F)ncc2Cl)c1`?
JMJD2A Tudor: inactive; G9a block: inactive; BAZ2B block: inactive; HP1b binding inh: inactive

What do the screens show for `Cc1c(Cl)c(-c2n[nH]c(=S)n2CC(C)C)nn1C`?
L3MBTL1 block: inactive; JMJD2A Tudor: 5.01µM; G9a block: 35.5µM; BAZ2B block: inactive; HP1b binding inh: inconclusive

Results for C=CCn1c(C)cc(-c2csc(NCC)n2)c1C ?
JMJD2A Tudor: 50µM; G9a block: 16µM; BAZ2B block: 40µM; HP1b binding inh: inconclusive

What do the screens show for `CCOc1ccc(CC(=O)Nc2c3c(nn2C(C)(C)C)CS(=O)(=O)C3)cc1`?
JMJD2A Tudor: inactive; G9a block: 79µM; BAZ2B block: inactive; HP1b binding inh: inactive

Results for CCOC(=O)C1(Cc2cccc(OC)c2)CCN(C2CCOCC2)CC1 ?
L3MBTL1 block: inactive; JMJD2A Tudor: inactive; G9a block: 50µM; BAZ2B block: 50µM; HP1b binding inh: inactive

How did CCCCn1c(=O)[nH]c(=O)c2c1nc(Cn1ncc(Cl)c(Cl)c1=O)n2CCC do in these assays?
JMJD2A Tudor: inconclusive; G9a block: 35µM; BAZ2B block: inactive; HP1b binding inh: inactive

What do the screens show for `NS(=O)(=O)c1ccc(CCNC(=S)NC2CCCCC2)cc1`?
L3MBTL1 block: inactive; JMJD2A Tudor: inactive; G9a block: inactive; BAZ2B block: inactive; HP1b binding inh: inactive

Results for O=C(COc1ccc(Br)cc1)Nc1ccccc1N1CCCC1 ?
L3MBTL1 block: inactive; JMJD2A Tudor: inactive; G9a block: 45µM; BAZ2B block: inactive; HP1b binding inh: inactive

Results for COc1ccc(OC)c(NC(=O)Cn2c(=O)n(Cc3ccco3)c(=O)c3cc(OC)c(OC)cc32)c1 ?
JMJD2A Tudor: inactive; G9a block: inactive; BAZ2B block: inconclusive; HP1b binding inh: inactive
